Screening results deposited in PubChem BioAssay by National Center for Advancing Translational Sciences (NCATS).
In the library only some 9.8% were active in any assay of this set; here they are far more common.
HttQ103 aggreg – reduces HttQ103-GFP aggregates in PC12 cells. AID 1688. PC12 HttQ103-GFP aggregates, Acumen cytometry, 40 h. 1.1% of 220,000 active. Potency, µM (highest dose often 46.1 µM), for inactives: at the highest dose activity change, negative = inhibition, most hits filed as inhibitors; further: potency means the concentration at half of the fitted maximal effect; on the % scale 0 is the no-effect control and ±100 the full control effect; nearly all actives have a fitted effect of over 60% in size
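Inducible Q103 Huntingtin exon 1–GFP PC12 line, 1500 cells/well in phenol red free DMEM with 5% equine and 5% calf serum. Tebufenozide 100 nM induced expression; compounds titrated; aggregates quantified by cytometry.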
ALDH1A1 inh – inhibitors of human aldehyde dehydrogenase 1A1. P00352. Purified ALDH1A1, NADH fluorescence, propionaldehyde substrate. Potency, µM (doses to about 75.3 µM), without a hit: at the highest dose activity, negative = inhibition, usual class: inhibitors. 7.3% of 220,000 active. AID 1030; active means well fitted inhibition curve with a large enough effect, not every such curve was filed as active; inconclusive means small, poorly fitted or top-dose-only effect, or another doubt; inactive means no such curve, though single readings can be large or run the other way;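 further: potency means the concentration at half of the fitted maximal effect; plate controls were no enzyme wells and a reference inhibitor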
JMJD2E inh – blocks human JMJD2E demethylase activity | B2RXH2 | JMJD2E catalytic domain, FDH-coupled NADH fluorescence (FDH is formaldehyde dehydrogenase) | Potency, µM (highest dose often 57.1 µM), for the others: at the highest dose activity change, negative = inhibition, usual class: inhibitors | 1.6% of 230,000 active; active means well fitted inhibition curve with a large enough effect, not every such curve was filed as active; inconclusive means small, poorly fitted or top-dose-only effect, or another doubt; inactive means no such curve, though single readings can be large or run the other way;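 further: potency means the concentration at half of the fitted maximal effect; 0% = wells with enzyme and -100% = buffer wells without enzyme; nearly all actives have a fitted effect of over 50% in size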
HPGD inh – blocks human HPGD enzyme activity; P15428; purified HPGD, NADH fluorescence kinetic, PGE2 substrate; Potency, µM, for the others: at the top dose activity change, negative = inhibition, usual class: inhibitors; 4.3% of 150,000 active; active means well fitted inhibition curve with a large enough effect, not every such curve was filed as active; inconclusive means small, poorly fitted or top-dose-only effect, or another doubt; inactive means no such curve, though single readings can be large or run the other way; further: potency means the concentration at half of the fitted maximal effect; on the % scale 0 is the no-effect control and ±100 the full control effect
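20 nM HPGD preincubated 15 min at room temperature with compound in 50 mM Tris-HCl pH 8, 0.01% Tween 20. Started with 1 mM NAD+ and 30 uM prostaglandin E2; NADH fluorescence (360/450 nm) read 5 times over 30-s intervals, last minus first.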
HTT cytoprotect – cytoprotection in Huntington HTT-Q103 PC12 cell model. PC12 HTT-Q103 induced, cytoprotection, ATP luminescence, 40 h. AID 1471. 0.14% of 230,000 active. Potency, µM (top dose mostly 56.4 µM), inactives show cytoprotection (ATP increase), most hits filed as activators; further: potency means the concentration at half of the fitted maximal effect; % of control where 0% means no effect; nearly all actives have a fitted effect of over 45% in size
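Readout: ATPlite luminescence (ATP level). Model: stable PC12, inducible Htt exon1 Q103-GFP. Inducer: tebufenozide, 100 nM final. Compounds: dose series. No G418 in medium.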
CBFb RUNX1 block – inhibitors of human CBF-beta and RUNX1 interaction; Q01196+Q13951; AlphaScreen CBFb-His/RUNX1-biotin binding, biochemical; Potency, µM (highest dose often 59.8 µM), inactives show top-dose activity, negative = inhibition, usual class: inhibitors; 230,000 tested, under 10 active; AID 1477; further: % of control where 0% means no effect
Target sequence (Q01196 whole entry, looked up): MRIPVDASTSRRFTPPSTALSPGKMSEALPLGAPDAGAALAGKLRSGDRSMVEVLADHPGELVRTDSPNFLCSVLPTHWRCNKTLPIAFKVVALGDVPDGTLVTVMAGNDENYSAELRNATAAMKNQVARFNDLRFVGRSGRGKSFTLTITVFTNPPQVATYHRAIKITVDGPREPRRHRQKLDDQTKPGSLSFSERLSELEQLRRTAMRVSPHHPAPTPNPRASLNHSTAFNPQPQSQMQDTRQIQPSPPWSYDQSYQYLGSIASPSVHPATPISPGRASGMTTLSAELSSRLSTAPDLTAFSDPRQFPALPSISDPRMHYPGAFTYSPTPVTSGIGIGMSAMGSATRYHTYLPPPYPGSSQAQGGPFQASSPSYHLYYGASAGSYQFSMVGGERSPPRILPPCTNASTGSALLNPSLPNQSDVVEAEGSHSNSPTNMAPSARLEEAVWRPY
Target sequence (Q13951 whole entry, looked up): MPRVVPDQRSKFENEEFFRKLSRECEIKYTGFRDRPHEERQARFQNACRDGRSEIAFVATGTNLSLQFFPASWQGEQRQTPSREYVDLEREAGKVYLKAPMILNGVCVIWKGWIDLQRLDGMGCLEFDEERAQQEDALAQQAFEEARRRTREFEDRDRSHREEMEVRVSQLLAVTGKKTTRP
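Compounds were screened at multiple concentrations against a preformed CBF-beta(His)/RUNX1(biotin) complex (30 nM of each) for 15 min at room temperature, followed by 90 min with nickel and streptavidin beads and AlphaScreen reading.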
Numbers without * were called inactive; [ ] = dose if it differs, or a comment. Unless noted, the call rests on the fitted dose curve; in most records, active means well fitted curve in the direction sought with a large enough effect; inconclusive means small, poorly fitted or top-dose-only effect, or another doubt; inactive means no such curve, though single readings can be large; an effect the other way counts as inactive or inconclusive.

`CC[C@@H](Nc1ncnc2c1oc1ccccc12)C(=O)O` gave HttQ103 aggreg -6%[9.22 µM], JMJD2E inh -1%, HTT cytoprotect 14%[10 µM] and CBFb RUNX1 block 7%.
Screening COc1ccc(C(=O)c2ccc(OC)c(N)c2)cc1N returned HttQ103 aggreg inconclusive, ALDH1A1 inh 20µM*, JMJD2E inh 1%, HPGD inh -32%, HTT cytoprotect -44% and CBFb RUNX1 block 2%.
For Cc1ccc(-c2nc(NCC3CCCO3)sc2C)cc1 (stereo unspecified) the results were HttQ103 aggreg 14%, ALDH1A1 inh 28µM*, JMJD2E inh -27%, HTT cytoprotect -1%[10 µM] and CBFb RUNX1 block -12%.
For CCCCNC(=O)C1CCC(CNS(=O)(=O)c2ccc(C)cc2)CC1 (stereo unspecified) the results were HttQ103 aggreg 5%, ALDH1A1 inh 10µM*, JMJD2E inh 0% and CBFb RUNX1 block 11%.
Cc1cc(C)n(CCc2nc(-c3cc4ccccc4o3)cs2)n1 was read as HttQ103 aggreg inconclusive, ALDH1A1 inh inconclusive, JMJD2E inh -9%, HPGD inh -11%, HTT cytoprotect -27% and CBFb RUNX1 block 4%.
O=C(O)C1CCN(C(=O)CSc2nc3ccccc3s2)CC1 was read as HttQ103 aggreg -18%, ALDH1A1 inh -16%, JMJD2E inh -11%, HTT cytoprotect -17% and CBFb RUNX1 block 8%.
`Cn1c2ccccc2c2nn(-c3ccccc3)c(=O)cc21` gave HttQ103 aggreg -8%, ALDH1A1 inh 13µM*, JMJD2E inh -4%, HPGD inh -16%, HTT cytoprotect 0% and CBFb RUNX1 block 8%.
`COc1ccccc1N/C=C/c1onc(C)c1[N+](=O)[O-]` gave HttQ103 aggreg 0%, ALDH1A1 inh 10%, JMJD2E inh 1%, HTT cytoprotect -84% and CBFb RUNX1 block -28%.
CC12C=C(/C=C/c3ccc(Br)cc3)C(C)(C1)[C@H](c1ccc(Br)cc1)CC2=O (stereo partly specified) was read as ALDH1A1 inh 2%, JMJD2E inh -3%, HPGD inh -4%, HTT cytoprotect inconclusive and CBFb RUNX1 block -13%.
For O=C(NC(=S)Nc1cccc(F)c1)c1cccc([N+](=O)[O-])c1 the results were HttQ103 aggreg -9%[9.22 µM], JMJD2E inh 3%, HTT cytoprotect 7%[10 µM] and CBFb RUNX1 block -9%.
Screening CN1/C(=C\C(=O)C[n+]2ccc(C(=O)c3ccccc3)cc2)C(C)(C)c2ccccc21 returned HttQ103 aggreg 13µM*, ALDH1A1 inh -6%, JMJD2E inh 1%, HTT cytoprotect -18%[10 µM] and CBFb RUNX1 block 4%.
`Cc1cccc(NC(=O)/C(=C/c2cccc([N+](=O)[O-])c2)NC(=O)c2cccs2)c1` gave HttQ103 aggreg 20%, ALDH1A1 inh 11%, JMJD2E inh 2%, HPGD inh -6%, HTT cytoprotect -13%[10 µM] and CBFb RUNX1 block -4%.
COC(=O)c1ccc(NC(=O)CN2CCN(c3cccc(Cl)c3)CC2)cc1 was read as HttQ103 aggreg 7%, ALDH1A1 inh -7%, JMJD2E inh -23%, HPGD inh -8%, HTT cytoprotect 5% and CBFb RUNX1 block 1%.
COC(=O)c1cc(NC(=O)CSC2=NCCS2)cc(C(=O)OC)c1 was read as HttQ103 aggreg 28%, ALDH1A1 inh 13µM*, JMJD2E inh -17%, HTT cytoprotect -29% and CBFb RUNX1 block -2%.
For COc1ccc(C(=O)N2CCc3cc(OC)c(OC)cc3C2)cc1OC the results were HttQ103 aggreg 0%, ALDH1A1 inh -4%, JMJD2E inh -23%, HPGD inh -11%, HTT cytoprotect -21% and CBFb RUNX1 block -2%.
Screening O=c1ccc2ccccc2[nH]1 returned CBFb RUNX1 block 20%.
c1coc(CNCc2cccs2)c1 was read as HttQ103 aggreg -8%, ALDH1A1 inh 7%, JMJD2E inh -1%, HPGD inh -2%, HTT cytoprotect -4%[1.9 µM] and CBFb RUNX1 block 10%.
CCOC(=O)c1c(C)cc(OC)cc1O was read as ALDH1A1 inh -13%, JMJD2E inh 5%, HPGD inh inconclusive, HTT cytoprotect -5% and CBFb RUNX1 block 19%.
`CCOC(=O)c1c(C)[nH]c(C(=O)CSc2nc(C)cc(C)n2)c1C` gave HttQ103 aggreg 2%, ALDH1A1 inh 16µM*, JMJD2E inh -1%, HPGD inh -1%, HTT cytoprotect 21%[10 µM] and CBFb RUNX1 block -11%.
`N#C/C(=C/c1ccc(N2CCOCC2)o1)c1ccc(Br)cc1` gave HttQ103 aggreg inconclusive, ALDH1A1 inh 16µM*, JMJD2E inh inconclusive, HPGD inh inconclusive, HTT cytoprotect 10% and CBFb RUNX1 block -20%.
Screening CCn1cc(C(=O)N2CCN(c3ccc([N+](=O)[O-])cc3)CC2)c(=O)c2ccc(C)nc21 returned HttQ103 aggreg -21%, ALDH1A1 inh 25µM*, JMJD2E inh 12%, HTT cytoprotect -13% and CBFb RUNX1 block -1%.
Screening O=C(O)/C=C/C(=O)Nc1ccccc1-c1ccccc1 returned HttQ103 aggreg -5%, ALDH1A1 inh inconclusive, JMJD2E inh 1%, HPGD inh 28µM*, HTT cytoprotect -22% and CBFb RUNX1 block 1%.
For Cc1ccccc1OCc1nnc2n1CC(C)S2 (stereo unspecified) the results were HttQ103 aggreg 9%, ALDH1A1 inh 4%, JMJD2E inh -3%, HPGD inh -9%, HTT cytoprotect -13%[10 µM] and CBFb RUNX1 block 17%.
`CCCCn1c(CN2CCN(C(=O)c3ccco3)CC2)nc2c1c(=O)n(C)c(=O)n2C` gave HttQ103 aggreg -1%, ALDH1A1 inh 22µM*, JMJD2E inh -2%, HPGD inh -7%, HTT cytoprotect 10% and CBFb RUNX1 block 8%.
Cc1ccc(C2CC2C(=O)NNC(=S)Nc2ccc(Cl)cc2)cc1 (stereo unspecified) was read as HttQ103 aggreg -10%, ALDH1A1 inh 8.9µM*, JMJD2E inh 14%, HPGD inh inconclusive, HTT cytoprotect 21%[10 µM] and CBFb RUNX1 block 11%.
CC1=Nn2c(nnc2C2CCCCC2)SC1 was read as HttQ103 aggreg -14%, ALDH1A1 inh inconclusive, JMJD2E inh 11%, HPGD inh 28µM*, HTT cytoprotect -5% and CBFb RUNX1 block 2%.
